Experimental data as given in PubChem BioAssay (NCI).
The panel holds about 83,000 compounds, 20% with a hit somewhere; the sample as a whole holds those more often.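 Interpretation: 100, growth as untreated; towards 0, rising growth inhibition; 0, no net growth; 0 to -100, cell death. Compounds scoring below 10 were considered active.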 Values without a mark were called inactive. Activity calls are given as the source filed them.

Assays:
Experiment in all cases: NCI-60 one-dose screen, 48 h (100 = growth as untreated, 0 = no growth, -100 = all killed)
Conditions in all cases: 10 µM unless noted
[1] = system: SK-MEL-2 melanoma
[2] = system: EKVX NSCLC
[3] = system: SN12C renal
[4] = system: UO-31 renal
[5] = system: TK-10 renal
[6] = system: ACHN renal
[7] = system: CAKI-1 renal
[8] = system: A498 renal
[9] = system: CCRF-CEM leukemia
[10] = system: RPMI-8226 leukemia
[11] = system: OVCAR-8 ovarian
[12] = system: OVCAR-5 ovarian
[13] = system: OVCAR-4 ovarian
[14] = system: SK-OV-3 ovarian
[15] = system: IGROV1 ovarian
[16] = system: OVCAR-3 ovarian
[17] = system: HS 578T breast
[18] = system: NCI/ADR-RES ovarian
[19] = system: SR leukemia
[20] = system: MOLT-4 leukemia

Row | SMILES | growth [1] | growth [2] | growth [3] | growth [4] | growth [5] | growth [6] | growth [7] | growth [8] | growth [9] | growth [10] | growth [11] | growth [12] | growth [13] | growth [14] | growth [15] | growth [16] | growth [17] | growth [18] | growth [19] | growth [20]
1 | COc1cc(CCC[P+](c2ccccc2)(c2ccccc2)c2ccccc2)cc2c1OCO2 | 6.71% (active) | 28.3% | 35.9% | 88.2% | 19.5% | 91.8% | 86% | 45.9% | 41.3% | 9.71% (active) | 29.5% | 59.1% | 12.4% | 82.4% | 28.8% | 19.7% | 45.5% | 101% |  | 
2 | COc1ccc(N=Nc2ccc(O)c(=O)cc2)cc1 | 19.7% | 4.69% (active) | 6.7% (active) | 1.08% (active) | 44.3% | 4.83% (active) | 11.1% | 82.4% | 15.8% | 9.86% (active) | 9.87% (active) | 47.8% | 31.8% | 16.5% | 15.1% | 16.2% | 30.7% | -29% (active) |  | 
3 | CNC(=O)c1cc(Oc2cccc3nc(Nc4ccc(F)c(Cl)c4)ccc23)ccn1 | 90.8% | 69.5% | 60.4% | 68.7% | 52.9% | 75.3% | 97% | 60.4% | 60.3% | 54.1% | 44.8% | 91.9% | 40.1% | 70.1% | 44.5% | 64.6% | 70% | 57.4% |  | 
4 | O=C(Nc1ccccc1-c1nc2ccccc2c(=O)[nH]1)c1cc2ccccc2[nH]1 | 96.4% | 78.9% | 94.7% | 63.6% | 111% | 86.7% | 81.8% | 119% | 97.4% | 98% | 87.4% | 95.3% | 105% | 78.4% | 69.2% | 102% | 85.8% | 98.1% |  | 
5 | CCCCCCCCCCCCCCCCCCOc1ccc(CC(=O)OCC[N+]2(C)CCCC2)cc1 | 117% | 100% | 97.9% | 92.4% | 98.4% | 96.8% | 84.9% | 116% | 99.1% | 97.6% | 99.7% | 97.9% | 87.3% | 108% | 94.1% | 109% | 95% | 106% | 101% | 
6 | CCN(CC)Cc1cccc(C(=O)OC)c1 | 100% | 95.7% | 105% | 103% | 92.5% | 96.6% | 97.2% | 115% | 76.3% | 91.8% | 99.6% | 94.1% | 101% | 89.4% | 102% | 111% | 109% | 102% | 95% | 
7 | CCN1C(=O)N(CC)C2Nn3c(s/c(=C\c4ccc(Cl)cc4Cl)c3=O)=NC21 (stereo unspecified) | 71.2% | 68.8% | 43.3% | 53.5% | 15.8% | 37.6% | 36.9% | 21.4% | 41.7% | 47.2% | 36.1% | 54.5% | 56.7% | 70.2% | 40.6% | 17.4% | 55.4% | 14.7% |  | 
8 | COc1ccc(C(=O)Nn2c(NCC(=O)N3c4ccccc4Sc4ccccc43)nnc2-c2ccc(O)cc2)cc1 | 108% | 108% | 94.7% | 98.1% | 109% | 103% | 107% | 90.2% | 110% | 105% | 101% | 89.3% | 120% | 105% | 110% | 121% | 106% | 97.8% |  | 
9 | O=C(N=c1oc2ccccc2cc1-c1cc2ccccc2[nH]1)c1ccc(Cl)cc1 | 101% | 38.9% | 80.3% | 54.5% | 53.1% | 6.82% (active) | 56.2% | 69.6% | 24.7% | 38.5% | 50.5% | 89.3% | 57.7% | 57.3% | 29.7% | 50.5% | 63.3% | 38.6% |  | 
10 | Cc1ccc(-c2cc(-c3ccccc3C)[nH]c(=O)c2C#N)s1 | 110% | 96.9% | 91.8% | 71.7% | 92.1% | 90.7% | 82.9% | 77.5% |  | 97.5% | 95.5% | 93.4% | 85.1% | 111% | 80.4% | 94.5% | 82.8% | 96.8% | 118% | 93.3%
11 | Cc1cc(Cl)ccc1Nc1nc(C(F)(F)F)ccc1C(=O)N/N=C/c1ccc(N(C)C)cc1 | -6.44% (active) | 26.3% | 57.7% | 22.7% | 25.8% | 24.6% | 22.6% | 34.7% |  | -26.1% (active) | 18.7% | 43.2% | 16% | 42.3% | 21% | 22.5% | 39.4% | 16.1% | 17.4% | 12.8%
12 | COc1ccc(C2=Nc3c(N)ncnc3NC(c3ccc4c(c3)OCO4)C2)cc1 (stereo unspecified) | 57.6% | 82.1% | 102% | 79.4% | 107% | 83.6% | 90% | 97.5% |  | 61.5% | 103% | 72.9% | 95% | 97.5% | 37% | 100% | 87.7% | 75.7% | 96.5% | 105%
13 | N#CC1=C(/N=C/c2ccccc2)Oc2c(ccc3ccccc23)C1c1ccccc1 (stereo unspecified) | 45.7% | 34.6% | 37.8% | 32% | 45.2% | 34.3% | 24% | 16.3% |  | 11% | 12.5% | 28.8% | 62.7% | 23.8% | 25.1% | -2.72% (active) | 18.5% | 1.37% (active) | 19.2% | 19.8%
14 | COc1ccc(CN2C(=O)C(Cl)=C(Nc3cccc(C(F)(F)F)c3)C2=O)cc1 | 81.7% | 63.4% | 72.8% | 28.5% | 88.2% | 52.5% | 37.4% | 57.6% |  | 42.6% | 42.5% | 55.1% | 47.6% | 75.8% | 36.1% | 62% | 57% | 38.9% | 9.34% (active) | 11.9%
15 | O=C(/C=C/c1ccco1)c1ccc(Nc2nc(Nc3ccc(F)cc3)nc(Nc3ccc(Cl)cc3)n2)cc1 | 59.4% | 75.5% | 81.1% | 85.3% | 84% | 89.1% | 80% | 30.8% |  | 23.6% | 87.9% | 64.9% | 78.4% | 95.4% | 61.7% | 75% | 81.5% | 67.3% | 0.269% (active) | -99.1% (active)
16 | Cc1ccc(-c2cc3c(cc2O)C2CCCCC2(N2CCOCC2)O3)cc1 (stereo unspecified) | 101% | 107% | 93.1% | 84.5% | 116% | 112% | 96% | 114% |  | 96% | 102% | 110% | 91% | 104% | 104% | 110% | 108% | 99.1% | 86% | 84.1%
17 | CCN(CC)c1nc(SCC(=O)Nc2nc3ccc(C)cc3s2)nc(-c2ccccc2)c1C#N | 92% | 81% | 94% | 68.8% | 94.6% | 94.8% | 75.4% | 81% |  | 61.4% | 89.5% | 77.4% | 80.7% | 93.7% | 65.7% | 93.2% | 83.4% | 96.4% | 2.23% (active) | 79.7%
18 | CC/C=C\CCC/C=C1/C(=O)C=C[C@@H]1C/C=C\CCCC(=O)O | 89.4% | 103% | 48.4% | 70.8% | 114% | 42.9% | 60.1% | 103% |  | 6.36% (active) | 9.28% (active) | 72.6% | 92.5% | 124% | 104% | 43.6% | 45.7% | 19% | 8.78% (active) | 6.84% (active)
19 | O=Cc1c[nH]c2ccc(-c3csc4ccccc34)cc12 | 110% | 55.9% | 75.2% | 42.9% | 60.6% | 63.7% | 39.7% | 43.5% |  | 27.8% | 27.6% | 86.3% | 94.2% | 49.4% | 20.5% | 23.8% | 40.4% | 12.3% | 6.86% (active) | 15.7%
20 | N#Cc1c(-c2ccccn2)[nH]c(=S)[nH]c1=O | 93.7% | 101% | 112% | 84.6% | 94.3% | 108% | 98.8% | 89.6% |  | 112% | 109% | 94.6% | 119% | 104% | 110% | 105% | 109% | 109% | 95.4% | 99.3%
21 | CN1CCN(C(=O)c2c3c(n4ccccc24)C(=O)c2ncccc2C3=O)CC1 | 80% | 91.5% | 45% | 35.2% | 89.3% | 32% | 35.7% | 51.5% |  | 57.9% | 68% | 99.6% | 72% | 70% | 60% | 7.09% (active) | 52.5% | 71.5% | 18% | 103%
22 | N#C/C(=C\c1ccc(Br)cc1)n1nnc2cc(F)c(F)cc21 | 29.5% | 69.8% | 17% | 33.9% | 32.1% | 24% | 22.9% | 26.8% |  | 0% (active) | 8.14% (active) | 3.24% (active) | 29.8% | 62.5% | 6.79% (active) | 2.19% (active) | 56.1% | 1.66% (active) | 6.06% (active) | 1.95% (active)
